The results in this text go back to PubChem BioAssay (NCATS).

In one experiment the test system is C33A. The experiment is described as follows: Primary qHTS to identify gynecologic anti-cancer compounds using libraries of approved drugs and bioactive compounds (AID 1345084). Also: nearly all actives have a fitted effect of over 55% in size. The note with it: Gynecologic cancer cell panel viability, ATPlite luminescence, 48 h; series mostly up to 57.5 µM. A digest of the protocol: (§1)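 Five-point cytotoxicity, 48 h drug exposure at 37 C, 5% CO2, on cells seeded 16 h beforehand. ATP content read by ATPlite luminescence.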
Background: In qHTS, concentration-response curves come from the screen itself.

A further experiment concerns CAOV3. The description is as above. The note with it: Gynecologic cancer cell panel viability, ATPlite luminescence, 48 h; series mostly up to 57.5 µM. The method in brief: as §1
(In general: In ATP-based viability assays light output follows the ATP content of the culture.)

A further experiment deals with CASKI. Described as above. The note with it: Gynecologic cancer cell panel viability, ATPlite luminescence, 48 h; series mostly up to 57.5 µM. A digest of the protocol:
as §1

The next experiment deals with Es-2. The description is as above. The note with it: Gynecologic cancer cell panel viability, ATPlite luminescence, 48 h; series mostly up to 57.5 µM. A digest of the protocol: as §1
A further experiment concerns HeLa. The experiment is described as above. The note with it: Gynecologic cancer cell panel viability, ATPlite luminescence, 48 h; series mostly up to 57.5 µM. A digest of the protocol: as §1
The next experiment deals with Hek293T. The description is as above. The note with it: Gynecologic cancer cell panel viability, ATPlite luminescence, 48 h, control line for the selectivity index; series mostly up to 57.5 µM. The method in brief:
as §1

The next experiment concerns JEG-3. The experiment is described as above. The note with it: Gynecologic cancer cell panel viability, ATPlite luminescence, 48 h; series mostly up to 57.5 µM. A digest of the protocol: as §1
In the next experiment the test system is PA-1. Described as above. The note with it: Gynecologic cancer cell panel viability, ATPlite luminescence, 48 h; series mostly up to 57.5 µM. A digest of the protocol: as §1
The test system of another experiment is SKOV3. Described as above. The note with it: Gynecologic cancer cell panel viability, ATPlite luminescence, 48 h; series mostly up to 57.5 µM. A digest of the protocol: as §1
A further experiment relates to Tov-21-G. Described as above. The note with it: Gynecologic cancer cell panel viability, ATPlite luminescence, 48 h; series mostly up to 57.5 µM. The method in brief: as §1
The next experiment relates to Tov112D. Described as above. The note with it: Gynecologic cancer cell panel viability, ATPlite luminescence, 48 h; series mostly up to 57.5 µM. The method in brief:
as §1

The next experiment relates to OV90. The experiment is described as above. The note with it: Gynecologic cancer cell panel viability, ATPlite luminescence, 48 h; series mostly up to 57.5 µM. A digest of the protocol: as §1
The nature of experiment [1]: qHTS assay to identify inhibitors of the type 1 interferon - major histocompatibility complex class I in skeletal muscle: Counter screen cell viability and HiBit confirmation (AID 1347412). Also: nearly all actives have a fitted effect of over 60% in size. The note with it: iHSKM muscle cells + IFN-b, HiBiT or CellTiter-Glo, 24 h. The method in brief: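 Human myoblast knock-in line, 4.0 ng/ml IFN-beta stimulation, 24 h compound treatment. Endpoints: HiBiT lytic luminescence (HLA-B level) and CellTiter Glo (ATP). Dosing 12 concentrations, 3-fold steps, 46 uM highest final.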

Inconclusive results are not listed. Unmarked numbers belong to inactive results. The source made the active and inactive calls. Calls follow the shape of the dose curve; as a rule, active = well fitted curve in the direction sought with a large enough effect; inconclusive = small, poorly fitted or top-dose-only effect, or another doubt; inactive = no such curve, though single readings can be large; an effect the other way counts as inactive or inconclusive.
% is scaled to controls: 0 for no effect and ±100 for the full control effect; potency is read from the fitted curve at half-maximal effect.

Regarding `CCC/C=C/C(=O)O[C@H]1CC(C)(C)CC2[C@@]13[C@H](O)C[C@]1(C)[C@@]2(CCC2[C@@]4(C)CC[C@H](O[C@@H]5O[C@H](C(=O)O)[C@@H](O)[C@H](O[C@@H]6O[C@H](CO)[C@H](O)[C@H](O)[C@H]6O[C@@H]6O[C@@H](C)[C@H](O)[C@@H](O)[C@H]6O[C@@H]6OC[C@](O)(CO)[C@H]6O)[C@H]5O[C@@H]5O[C@H](CO)[C@H](O)[C@H](O)[C@H]5O)C(C)(C)C4CC[C@]21C)O[C@H]3O` (some centres not stated), the activity change, negative = cytotoxicity with C33A is 1.29% [at 6.55 µM]; in the experiment on CAOV3 it was -15.9% [at 6.55 µM]; in the experiment with CASKI it was -0.213% [at 6.55 µM]; in the experiment with Es-2, 3.48% [at 6.55 µM]; in the experiment on HeLa, 4.5% [at 6.55 µM]; in the experiment on Hek293T, -25.4% [at 6.55 µM]. Besides, the activity change, negative = cytotoxicity is 15.7% [at 6.55 µM] with JEG-3; -0.263% [at 6.55 µM] in the experiment with PA-1; -3.55% [at 6.55 µM] in the experiment on SKOV3; -24.3% [at 6.55 µM] in the experiment on Tov-21-G; 7.77% [at 6.55 µM] in the experiment with Tov112D.
`O=C(Nc1ccccc1)N1CCN(c2nc(-c3ccccc3)ns2)CC1`: the Potency entry with C33A, in the experiment with CAOV3, with CASKI, in the experiment on Es-2, in the experiment on HeLa and with Hek293T was “inactive” throughout. The Potency entry in the experiment on JEG-3, with OV90, with Tov-21-G and in the experiment with Tov112D was “inactive” each time.
For `C[C@@H]1O[C@@H](O[C@H]2[C@@H]3C=CO[C@@H](O[C@@H]4O[C@H](CO)[C@@H](O)[C@H](O)[C@H]4O)[C@@H]3[C@@]3(CO)O[C@@H]23)[C@H](O)[C@H](OC(=O)/C=C/c2ccccc2)[C@H]1O`, the Potency result in the experiment on C33A, in the experiment with CAOV3, in the experiment on CASKI, in the experiment with Es-2, in the experiment on HeLa and in the experiment with Hek293T was “inactive” in each case. The Potency entry with JEG-3, in the experiment with OV90, with Tov-21-G and with Tov112D was “inactive” in each case.
Regarding `COc1ccc(CNCc2cccc3ccccc23)cc1`, the Potency result in the experiment on C33A, with CAOV3, in the experiment on CASKI, in the experiment with Es-2, in the experiment on HeLa and in the experiment on Hek293T was “inactive” in each case. Also, the Potency entry with JEG-3, in the experiment with PA-1, in the experiment on SKOV3, with Tov-21-G and in the experiment with Tov112D was “inactive” each time.
On to `Cc1[nH]c2ccccc2c1CCNCc1ccc(/C=C/C(=O)NO)cc1`, for which the Potency with C33A was 251 nM (active); in the experiment on CAOV3 it was 1000 nM (active); in the experiment on CASKI it was 447 nM (active); in the experiment on Es-2, 355 nM (active); in the experiment on HeLa, 126 nM (active); in the experiment with Hek293T, 1580 nM (active). Besides, the Potency in the experiment with JEG-3 was 251 nM (active); in the experiment on OV90, 1000 nM (active); with Tov-21-G, 708 nM (active); in the experiment on Tov112D it was 316 nM (active); in [1] (HiBiT) it was 62.5 nM (active). In addition, in experiment [1] (Viability, at 45.9 µM (top of the series)), the activity change, negative = inhibition was -25.2%.
As to `CNc1cccc(CCOc2ccc3c(c2)CN(CC(F)(F)F)C(=O)[C@H](CC(=O)O)C3)n1`, the Potency result in the experiment on C33A, with CAOV3, in the experiment with CASKI, in the experiment on Es-2, in the experiment with HeLa and in the experiment on Hek293T was “inactive” throughout. Also, the Potency entry in the experiment on JEG-3, in the experiment on OV90 and in the experiment on Tov112D was “inactive” each time. The figures for the Potency in the experiment with SKOV3 and with Tov-21-G were 1780 nM (active) and 501 nM (active), respectively.
In the case of `Cc1cc(N2CCOCC2)ccc1Nc1nc(NC2CCCCC2)c2[nH]cnc2n1`, the Potency entry in the experiment on C33A, with CAOV3, in the experiment on CASKI, in the experiment with Es-2, in the experiment with HeLa and with Hek293T was “inactive” in each case. The Potency result with JEG-3, with OV90, in the experiment on Tov-21-G and with Tov112D was “inactive” in each case.
Turning to `CCN1CCN(Cc2ccc(C(=O)Nc3ccc(C)c(Oc4ccc5c(c4)CC(=O)N5)c3)cc2C(F)(F)F)CC1`, the Potency entry in the experiment on C33A, in the experiment on CAOV3, with CASKI, in the experiment with Es-2, in the experiment on HeLa and with Hek293T was “inactive” each time. The Potency result in the experiment with JEG-3, with OV90, with Tov-21-G and in the experiment with Tov112D was “inactive” each time.
Turning to `O=C(NCCN1CCC(n2c(=O)[nH]c3ccccc32)CC1)c1ccc2ccccc2c1`, the Potency result with C33A, in the experiment with CAOV3, with CASKI, in the experiment with Es-2, with HeLa and with Hek293T was “inactive” each time. Also, the Potency result with JEG-3, in the experiment with PA-1, in the experiment with SKOV3, in the experiment on Tov-21-G and with Tov112D was “inactive” in each case.
Take `CC1=C(C(=O)OC2CCCCC2)C(c2ccc([N+](=O)[O-])cc2)C2=C(CC(C)(C)CC2=O)N1` (configuration not stated): the Potency result in the experiment on C33A, with CAOV3, in the experiment with CASKI, in the experiment on Es-2, in the experiment with HeLa and with Hek293T was “inactive” each time. In addition, the Potency result with JEG-3, in the experiment on OV90, in the experiment with SKOV3, in the experiment with Tov-21-G and in the experiment on Tov112D was “inactive” each time.
Turning to `O=C(Nc1ccc(-c2ccnc(Nc3ccc(N4CCOCC4)cc3)n2)cc1)C1CCCN1` (configuration not stated), the Potency result in the experiment on C33A, in the experiment on CAOV3, with CASKI, with Es-2, in the experiment on HeLa and with Hek293T was “inactive” throughout. The Potency result in the experiment on JEG-3, with OV90, in the experiment on SKOV3 and in the experiment on Tov112D was “inactive” in each case.
Turning to `C=C[C@H](/C=C\c1ccc(O)cc1)c1ccc(O)cc1`, the Potency result in the experiment on C33A, in the experiment with CAOV3, in the experiment on CASKI, in the experiment on Es-2, in the experiment with HeLa and in the experiment with Hek293T was “inactive” each time. The Potency entry in the experiment on JEG-3, with OV90, with SKOV3, with Tov-21-G and in the experiment on Tov112D was “inactive” each time.
Consider `O=S(=O)(Nc1ccccc1N1CCCCC1)c1ccc(Cl)s1`, for which the Potency entry in the experiment with C33A, in the experiment on CAOV3, with CASKI, in the experiment on Es-2, in the experiment on HeLa and in the experiment on Hek293T was “inactive” each time. Moreover, the Potency result with JEG-3, with PA-1, in the experiment with SKOV3, in the experiment on Tov-21-G and in the experiment with Tov112D was “inactive” each time.
As for `COc1ccc(S(=O)(=O)n2cnc3cc(C)c(C)cc32)cc1`, the Potency result in the experiment with C33A, in the experiment on CAOV3, in the experiment with CASKI, with Es-2, in the experiment with HeLa and in the experiment with Hek293T was “inactive” each time. Further, the Potency entry in the experiment on JEG-3, with OV90, in the experiment with SKOV3, with Tov-21-G and in the experiment with Tov112D was “inactive” throughout.
For the compound `CCn1c(=O)c(-c2ccc(-c3cncs3)cc2Cl)cc2cnc(Nc3ccc(N4CCN(C)CC4)cc3)nc21`, the Potency entry in the experiment with C33A, in the experiment on CAOV3, with CASKI, with Es-2, with HeLa and with Hek293T was “inactive” in each case. In addition, the Potency entry with JEG-3, in the experiment with OV90, in the experiment on SKOV3 and in the experiment on Tov112D was “inactive” throughout.
On to `O=C(O)CCc1nccc2c1[nH]c1ccccc12`, for which the Potency entry in the experiment on C33A, in the experiment on CAOV3, in the experiment on CASKI, with Es-2, with HeLa and in the experiment on Hek293T was “inactive” each time. Further, the Potency entry in the experiment with JEG-3, with OV90, in the experiment with SKOV3, in the experiment with Tov-21-G and with Tov112D was “inactive” each time.
Consider `O=C(Nc1ccc(N(Cc2ccsc2)C(=O)Cn2nnc3ccccc32)cc1)C1CC1`, for which the Potency result with C33A, in the experiment on CAOV3, in the experiment on CASKI, in the experiment with Es-2, in the experiment with HeLa and with Hek293T was “inactive” in each case. In addition, the Potency entry in the experiment with JEG-3, in the experiment on OV90, in the experiment on SKOV3, in the experiment on Tov-21-G and in the experiment on Tov112D was “inactive” in each case.
